CYP2C9 act – human CYP2C9 activators, primary screen, biochemical, luminescence. Cytochrome P450 2C9 (Homo sapiens), P11712. activation factor at 5 µM. AID 1024, 2008. 96,000 tested, 1.4% active. recombinant CYP2C9, luciferin-H conversion; hits give high values; factor 1 = untreated enzyme, 0 = blocked;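 active = activation factor of 2 or more for CYP2C9 at a 5 µM dose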;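 also: 0 = sulfaphenazole-blocked wells and 1 = vehicle-only wells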
CYP2C19 activ – human CYP2C19 activators, primary screen, biochemical, luminescence | Cytochrome P450 2C19 (Homo sapiens), P33261 | recombinant CYP2C19, luciferin-H EGE luminescence; hits give high values; 0 = fully inhibited enzyme, 1 = untreated enzyme | activation factor at 5 µM | 96,000 tested, under 10 active | AID 1025, 2008;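 active = activation factor of at least 2 at 5 µM in the primary screen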;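 also: 0 = wells with 2.5 mM tranylcypromine and 1 = vehicle-only wells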
Target sequence (P33261 whole entry, looked up): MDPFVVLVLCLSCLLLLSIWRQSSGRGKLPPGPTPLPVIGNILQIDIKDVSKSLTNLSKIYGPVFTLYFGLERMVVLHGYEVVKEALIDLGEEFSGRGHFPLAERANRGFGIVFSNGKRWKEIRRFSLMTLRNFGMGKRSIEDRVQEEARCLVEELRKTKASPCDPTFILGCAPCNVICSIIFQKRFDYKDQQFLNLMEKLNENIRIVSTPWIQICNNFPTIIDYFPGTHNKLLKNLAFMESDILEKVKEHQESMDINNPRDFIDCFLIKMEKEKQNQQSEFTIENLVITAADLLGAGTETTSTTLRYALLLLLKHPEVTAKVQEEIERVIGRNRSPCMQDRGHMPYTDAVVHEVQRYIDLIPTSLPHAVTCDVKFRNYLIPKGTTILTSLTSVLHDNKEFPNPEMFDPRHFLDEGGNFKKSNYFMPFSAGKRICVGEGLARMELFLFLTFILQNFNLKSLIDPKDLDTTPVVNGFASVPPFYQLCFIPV
Measles CPE – compounds protecting cells from measles virus cytopathic effect, primary screen, measles RdRp inhibitor project, single point, MLSMR library, absorbance; Measles virus-infected cells, CPE protection; protection (pct of control), % at 4 µM; 140,000 tested, 1.5% active; AID 841, 2007; in the data active = protection mostly above about 24%, no sharp cut-off; inactive = mostly below about 26%
CYP2C9 inhib – blockers of cytochrome P450 2C9 activity – biochemical, luminescence, ADME assay, primary screen; P11712; AID 777, 2007; 96,000 tested, 20% active; inhibition, % at 5 µM; CYP2C9 Supersomes, luciferin-H conversion;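 active = blocking of liver enzyme CYP2C9 beyond about 50% at 5 µM, limit read from the data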
CYP2C19 inh – blockers of cytochrome P450 2C19 activity – biochemical, luminescence, ADME assay, primary screen. P33261. CYP2C19 Supersomes, luciferin-H EGE luminescence, 30 min. inhibition, % at 5 µM. 96,000 tested, 21% active. AID 778, 2007;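 active = CYP2C19 inhibition above a set limit at 5 µM in the primary screen, cut at about 50% in these data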;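 also: plate controls were negative control wells for no effect and 2.5 mM tranylcypromine positive control for full effect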
* = called active by the depositor; x = no result given. A selection: hits, their analogues and other compounds. The true share with any hit is near 22%.

SMILES | CYP2C9 act | CYP2C19 activ | Measles CPE | CYP2C9 inhib | CYP2C19 inh
C=Cc1cccc(NC(=O)COc2ccccc2)c1 | 1.1 | 0.1 | 5.4 | -5.2 | 86.8*
Cc1nnc(SCc2cnc(-c3ccccc3)o2)[nH]c1=O | 1 | 1.1 | 6.2 | 3.2 | -11.4
CCCCCOc1ccc(OC(=O)c2ccncc2)cc1 | 0.6 | 0.6 | 2.9 | 37.5 | 38.8
COc1ccc(CCNC(=O)CSc2nnc(CNc3ccc(Cl)cc3)o2)cc1OC | x | x | 23.3 | x | x
COc1ccc(CNC(=O)CCc2nc(-c3ccccc3F)no2)c(OC)c1 | 0.4 | 0.3 | 6.2 | 57.1* | 74.1*
O=C(Cc1c(F)cccc1Cl)N1CCCC1 | 1.2 | 1.2 | 6.7 | -15.9 | -18.9
Cc1nn(-c2ccccc2)c(C)c1/C=N/NC(=O)CSc1nnc(SCc2ccc(Cl)cc2)s1 | x | x | 5.8 | x | x
CCn1c(NCc2cccc(OC)c2OC)nc2ccccc21 | x | x | 17.2 | x | x
O=C(O)Cn1c(=O)cnc2ccccc21 | 0.9 | 1.2 | 2.3 | 10.0 | -21.3
Cc1noc(C)c1CSc1nc2ccccc2n1C | 0.4 | 0.1 | 2.0 | 62.5* | 88.7*
O=S(=O)(c1ccc(F)cc1)N(CCO)CC(O)Cn1c2ccccc2c2ccccc21 (stereo not drawn) | 0.4 | 0 | 20.7 | 57.0* | 96.6*
Cc1nnc(NC(=O)CCC(=O)N2CCN(CCc3ccccc3)CC2)s1 | 1 | 1 | x | 2.0 | 2.4
O=C(c1noc2c1CCc1ccccc1-2)N1CCCc2ccccc21 | 1.5 | 0.5 | 4.0 | -45.2 | 51.8*
CSc1nc(Oc2ccc3ccccc3c2)c2ccccc2n1 | 0.6 | 0.6 | 3.3 | 36.4 | 38.4
CN(C)c1cccc2c(S(=O)(=O)Nc3ccccn3)cccc12 | 1.1 | 0.1 | 22.8 | -13.0 | 92.4*
O=S(=O)(c1ccc2c(c1)OCCO2)N(Cc1ccc(F)cc1)Cc1nnc(-c2cccs2)o1 | 0.1 | 0.7 | 4.8 | 86.9* | 33.1
COc1ccc(NC(=O)C(c2ccccc2)N(C)C(=O)c2ccc(=O)[nH]c2)cc1 (stereo not drawn) | x | x | 31.0* | x | x
O=C(c1ccc2c(c1)OCCCO2)c1cccs1 | 0.4 | 0.3 | 16.7 | 59.6* | 74.4*
O=C(C1CCCO1)N1CCN(C(=S)Nc2ccccc2F)CC1 (stereo not drawn) | x | x | 5.5 | x | x
CCOC(=O)N1CCN(C(=O)c2ccc3c(c2)N(CC)CCS3)CC1 | 0.2 | 1 | 1.9 | 78.0* | 3.5
CC(C)CCNC(=O)CN(C)S(=O)(=O)c1cccc2nsnc12 | 0.5 | 0.7 | 7.7 | 50.2* | 25.4
CC/C(=N/N=C(\CC)c1ccccc1)c1ccccc1 | x | x | 2.9 | x | x
O=C(CCS(=O)(=O)c1cccs1)Nc1ccc(C(=O)NCc2ccccc2)cc1 | 0.4 | 0.2 | 2.2 | 60.2* | 77.7*
COc1ccc(-n2c(C)c3c(OC)cccc(=O)c3c2C)cc1 | 0.4 | 0.2 | x | 58.2* | 81.3*
Cc1cc(C)c(S(=O)(=O)n2c([N+](=O)[O-])cnc2C)c(C)c1 | x | x | 10.1 | x | x
SMILES | CYP2C9 act | CYP2C19 activ | Measles CPE | CYP2C9 inhib | CYP2C19 inh
Cc1ccnc(N2CCC(C(=O)Nc3ccc4c(c3)CCC4)CC2)n1 | 0.9 | 0.7 | 10.4 | 9.2 | 26.8
Cc1ccc(-n2nnnc2CSc2nnc(-c3ccc(O)cc3)o2)cc1 | x | x | 18.7 | x | x
COc1ccc(C2(O)CC3CCC(C2)N3c2nc(C)cc(C)c2C#N)cc1 (stereo not drawn) | 0.4 | 0.6 | 7.8 | 58.7* | 41.2
O=C(NCCCn1ccnc1)c1cc(-c2ccc3c(c2)OCO3)on1 | 0.5 | 0.3 | 17.9 | 45.5 | 65.6*
OC(C#Cc1ccccn1)c1cccs1 (stereo not drawn) | 0.9 | 0.8 | 29.2 | 11.0 | 23.0
Cc1cc(C)n2nc(CC(=O)NC3CCCCCC3)nc2n1 | 1.2 | 1.1 | 33.8 | -18.4 | -14.4
CCC1CCCCN1C(=O)c1cc(-c2ccc(Cl)c(Cl)c2)on1 (stereo not drawn) | x | x | 5.7 | x | x
COc1ccccc1-n1c(SCC(=O)N2CCCCC2)nnc1-c1ccccc1O | 0.7 | 0.7 | 17.6 | 34.9 | 26.7
O=C(CO/N=C/c1ccccc1)N1c2ccccc2Oc2ccccc21 | x | x | 6.1 | x | x
CCOC(=O)C1=C(Cc2ccc(C)cc2)C(=O)c2ccccc2C1=O | 0.4 | 0.3 | 16.9 | 61.0* | 73.7*
O=[N+]([O-])c1ccc(N/N=C/c2cn(Cc3ccc(F)cc3)c3ccccc23)nc1 | x | x | 24.9 | x | x
CCOC(=O)CC(=O)CSc1nc2c(cc1C#N)CCCCC2 | 0.3 | 0.5 | 2.6 | 66.5* | 47.2
CCc1nc(N(CC)CC)c2oc3ccccc3c2n1 | x | x | 5.7 | x | x

Assay outcomes deposited in PubChem BioAssay by several laboratories.
